# Measurements published in PubChem BioAssay (Tox21).
# Records with an inconclusive call do not appear. Where a call stands in place of a potency, no number is given. Where a structure was tested more than once in an assay, its records may differ in their call. Active and inactive are the calls of the source. Unless noted, the call rests on the fitted dose curve.
# Columns and labels:
# [1] = biological target: Acetylcholinesterase (Homo sapiens) (UniProt P22303); assay: Acetylcholinesterase (AChE) small molecule antagonists: colormetric cell-based qHTS assay (AID 1347395); further: nearly all actives have a fitted effect of over 30% in size; further: potency means the concentration at half of the fitted maximal effect
# How it was run: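 SH-SY5Y cells; cpd 30 min 37 C; + DTNB/acetylthiocholine, 90 min 37 C; colorimetric thiocholine read; qHTS.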
# [2] = biological target: Acetylcholinesterase (Homo sapiens) (UniProt P22303); assay: Acetylcholinesterase (AChE) small molecule antagonists: enzyme-based qHTS assay (AID 1347397); details: Potency: AChE enzyme activity inhibition; outcome: AChE enzyme activity inhibition; further: nearly all actives have a fitted effect of over 55% in size
# How it was run: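 Recombinant human AChE (50 mU/mL) preincubated with compound 30 min at room temperature; acetylthiocholine plus DTNB then added, and thiocholine formation read colorimetrically after 10 min at room temperature. DMSO served as vehicle control.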
# [3] = biological target: Acetylcholinesterase (Homo sapiens) (UniProt P22303); assay: Acetylcholinesterase (AChE) small molecule antagonists: fluorescence cell-based qHTS assay (AID 1347398); details: Potency: AChE activity; outcome: AChE activity; further: nearly all actives have a fitted effect of over 50% in size
# How it was run: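 SH-SY5Y cells (2000/well), attached overnight, incubated with compound 30 min at 37 C. Acetylthiocholine plus Thiolite Green then added for 40 min at room temperature. Thiocholine fluorescence (Ex/Em 490/520 nm) reports cellular AChE activity.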
# [4] = biological target: Acetylcholinesterase (Homo sapiens) (UniProt P22303); assay: Acetylcholinesterase (AChE) small molecule antagonists: enzyme-based qHTS assay with human liver microsomes (AID 1347399); details: Potency: qHTS inhibition; outcome: qHTS inhibition; further: nearly all actives have a fitted effect of over 60% in size
# How it was run: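 Recombinant human AChE (50 mU/mL in the enzyme mix) and human liver microsomes (0.25 mg/mL final) were preincubated with compound and NADPH (0.25 mg/mL final) for 30 min at 37 C. Acetylthiocholine/DTNB was then added; thiocholine was read colorimetrically after 10 min at room temperature.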
# [5] = biological target: Aromatase (Homo sapiens) (UniProt P11511); assay: qHTS assay to identify aromatase inhibitors (AID 743083; active means well fitted inhibition curve with a large enough effect in the repeat runs; further: potency means the concentration at half of the fitted maximal effect; nearly all actives have a fitted effect of over 55% in size)
# Sequence of Aromatase (Homo sapiens) (P11511 whole entry, looked up): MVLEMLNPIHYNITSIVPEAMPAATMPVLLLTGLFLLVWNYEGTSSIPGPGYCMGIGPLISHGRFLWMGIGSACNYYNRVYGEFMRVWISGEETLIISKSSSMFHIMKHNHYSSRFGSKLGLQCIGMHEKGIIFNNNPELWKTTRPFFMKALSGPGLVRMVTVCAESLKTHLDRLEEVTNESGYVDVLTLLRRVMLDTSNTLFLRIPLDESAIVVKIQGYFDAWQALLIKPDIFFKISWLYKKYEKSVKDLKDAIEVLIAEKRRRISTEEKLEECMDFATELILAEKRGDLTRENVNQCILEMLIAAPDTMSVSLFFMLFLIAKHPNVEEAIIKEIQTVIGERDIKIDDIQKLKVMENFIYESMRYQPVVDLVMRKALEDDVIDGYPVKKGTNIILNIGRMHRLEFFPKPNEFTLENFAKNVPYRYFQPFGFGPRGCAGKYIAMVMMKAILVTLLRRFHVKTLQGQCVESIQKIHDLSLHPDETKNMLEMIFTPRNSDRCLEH
# Sequence of Acetylcholinesterase (Homo sapiens) (P22303 whole entry, looked up): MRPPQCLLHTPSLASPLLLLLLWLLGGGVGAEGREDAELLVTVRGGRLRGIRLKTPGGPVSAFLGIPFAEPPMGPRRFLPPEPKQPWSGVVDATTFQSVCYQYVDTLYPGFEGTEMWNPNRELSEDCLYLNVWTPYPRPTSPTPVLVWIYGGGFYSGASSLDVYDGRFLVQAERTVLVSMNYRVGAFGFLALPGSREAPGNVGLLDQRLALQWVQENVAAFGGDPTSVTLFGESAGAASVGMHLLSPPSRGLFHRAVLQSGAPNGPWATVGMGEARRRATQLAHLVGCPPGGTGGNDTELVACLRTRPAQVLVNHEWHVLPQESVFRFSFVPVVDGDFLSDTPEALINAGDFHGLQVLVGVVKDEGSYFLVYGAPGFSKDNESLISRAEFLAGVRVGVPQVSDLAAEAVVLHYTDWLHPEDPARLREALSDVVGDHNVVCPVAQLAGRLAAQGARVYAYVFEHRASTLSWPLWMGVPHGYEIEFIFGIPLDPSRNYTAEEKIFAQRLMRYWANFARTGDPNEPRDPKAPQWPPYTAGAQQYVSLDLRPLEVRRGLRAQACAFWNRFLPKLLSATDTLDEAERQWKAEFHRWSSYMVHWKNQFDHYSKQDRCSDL
compound,measurement,setting,value
Cc1ccc(S(N)(=O)=O)cc1,Potency,[1],inactive
same,Potency,[2],inactive
same,Potency,[3],inactive
same,Potency,[4],inactive
Cc1ccc(Cl)c(Nc2ccccc2C(=O)O)c1Cl,Potency,[1],inactive
same,Potency,[2],inactive
same,Potency,[3],inactive
same,Potency,[4],inactive
CCN(CC)CCOC(=O)C1(C2CCCCC2)CCCCC1,Potency,[1],inactive
same,Potency,[2],inactive
same,Potency,[3],inactive
same,Potency,[4],inactive
c1ccc2c(c1)Cc1ccccc1-2,Potency,[1],inactive
same,Potency,[2],inactive
same,Potency,[3],inactive
same,Potency,[4],inactive
CC(C)OC(=O)CCCCC(=O)OC(C)C,Potency,[1],inactive
same,Potency,[2],inactive
same,Potency,[3],inactive
same,Potency,[4],inactive
C[N+](C)(C)CC[N+]1(C)Cc2c(Cl)c(Cl)c(Cl)c(Cl)c2C1,Potency,[1],inactive
same,Potency,[2],inactive
same,Potency,[3],inactive
same,Potency,[4],inactive
CC(CO)(CO)C(=O)O,Potency,[1],inactive
same,Potency,[2],inactive
same,Potency,[3],inactive
same,Potency,[4],inactive
CCCCCC/C=C/C(=O)OC,Potency,[1],inactive
same,Potency,[2],inactive
same,Potency,[3],inactive
same,Potency,[4],inactive
CCO[Si](CCCN)(OCC)OCC,Potency,[1],inactive
same,Potency,[2],inactive
same,Potency,[3],inactive
same,Potency,[4],inactive
[O-][N+](=Nc1ccccc1)c1ccccc1,Potency,[1],inactive
same,Potency,[2],inactive
same,Potency,[3],inactive
same,Potency,[4],inactive
C[C@H](CCC(=O)O)[C@H]1CC[C@H]2[C@@H]3CC[C@@H]4C[C@H](O)CC[C@]4(C)[C@H]3C[C@H](O)[C@]12C,Potency,[1],inactive
same,Potency,[2],inactive
same,Potency,[3],inactive
same,Potency,[4],inactive
CC1(C)CC(N=C=O)CC(C)(CN=C=O)C1 (stereo not drawn),Potency,[1],inactive
same,Potency,[2],inactive
same,Potency,[3],inactive
same,Potency,[4],inactive
c1ccc2c(c1)[nH]c1ccccc12,Potency,[1],inactive
same,Potency,[2],inactive
same,Potency,[3],inactive
same,Potency,[4],inactive
OCC#CCO,Potency,[1],inactive
same,Potency,[2],inactive
same,Potency,[3],inactive
same,Potency,[4],inactive
NC(=O)N1c2ccccc2C=Cc2ccccc21,Potency,[1],35.4 µM (active) and inactive
same,Potency,[2],inactive
same,Potency,[3],inactive
same,Potency,[4],inactive
CCC1CCC(CCC(=O)O)C1 (stereo not drawn),Potency,[1],inactive
same,Potency,[2],inactive
same,Potency,[3],inactive
same,Potency,[4],inactive
COC(=O)c1c(Cl)c(Cl)c(C(=O)OC)c(Cl)c1Cl,Potency,[1],inactive
same,Potency,[2],inactive
same,Potency,[3],inactive
same,Potency,[4],inactive
COC(=O)CCCC(=O)O,Potency,[1],inactive
same,Potency,[2],inactive
same,Potency,[3],inactive
same,Potency,[4],inactive
CCOC(=O)C(C#N)=C(c1ccccc1)c1ccccc1,Potency,[1],inactive
same,Potency,[2],inactive
same,Potency,[3],inactive
same,Potency,[4],inactive
COC(=O)C(C)O (stereo not drawn),Potency,[1],inactive
same,Potency,[2],inactive
same,Potency,[3],inactive
same,Potency,[4],inactive
O=c1[nH]c(=O)n([C@H]2C[C@H](O)[C@@H](CO)O2)cc1Br,Potency,[1],inactive
same,Potency,[2],inactive
same,Potency,[3],inactive
same,Potency,[4],inactive
CC(C)[C@H](N)C(=O)OCCOCn1cnc2c(=O)[nH]c(N)nc21,Potency,[1],inactive
same,Potency,[2],inactive
same,Potency,[3],inactive
same,Potency,[4],inactive
CC(C)COC(=O)c1ccc(N)cc1,Potency,[1],inactive
same,Potency,[2],inactive
same,Potency,[3],inactive
same,Potency,[4],inactive
O=C1CC(c2ccc(Cl)cc2)CC(=O)N1,Potency,[1],inactive
same,Potency,[2],inactive
same,Potency,[3],inactive
same,Potency,[4],inactive
NCCCN(CCO)CCO,Potency,[1],inactive
same,Potency,[2],inactive
same,Potency,[3],inactive
same,Potency,[4],inactive
Cc1c2ccccc2c(C)c2c1ccc1ccccc12,Potency,[1],inactive
same,Potency,[2],inactive
same,Potency,[3],inactive
same,Potency,[4],inactive
OCCN(CCO)c1cccc(Cl)c1,Potency,[1],inactive
same,Potency,[2],inactive
same,Potency,[3],inactive
same,Potency,[4],inactive
OCCSc1ccccc1,Potency,[1],inactive
same,Potency,[2],inactive
same,Potency,[3],inactive
same,Potency,[4],inactive
CCCCCCCCS(=O)(=O)Cl,Potency,[1],inactive
same,Potency,[2],inactive
same,Potency,[3],inactive
same,Potency,[4],inactive
CC(O)c1ccccc1 (stereo not drawn),Potency,[1],inactive
same,Potency,[2],inactive
same,Potency,[3],inactive
same,Potency,[4],inactive
CCCCCC(CO)CCC (stereo not drawn),Potency,[1],inactive
same,Potency,[2],inactive
same,Potency,[3],inactive
same,Potency,[4],inactive
O=C(O)C(Cc1cc(I)c(O)c(I)c1)c1ccccc1 (stereo not drawn),Potency,[1],inactive
same,Potency,[2],inactive
same,Potency,[3],inactive
same,Potency,[4],inactive
COc1ccc(C)cc1[N+](=O)[O-],Potency,[1],inactive
same,Potency,[2],inactive
same,Potency,[3],inactive
same,Potency,[4],inactive
CCCC/C=C\CCCCCCCCCC=O,Potency,[1],inactive
same,Potency,[2],inactive
same,Potency,[3],inactive
same,Potency,[4],inactive
COc1cc(C)c(Cc2cnc(N)nc2N)cc1OC,Potency,[1],inactive
same,Potency,[2],inactive
same,Potency,[3],inactive
same,Potency,[4],inactive
CC1CCC(C(C)(C)S)C(=O)C1 (stereo not drawn),Potency,[1],inactive
same,Potency,[2],inactive
same,Potency,[3],inactive
same,Potency,[4],inactive
O=Cc1ccccc1S(=O)(=O)O,Potency,[1],inactive
same,Potency,[2],inactive
same,Potency,[3],inactive
same,Potency,[4],inactive
Oc1ccc(N=Nc2ccccc2)cc1,Potency,[1],inactive
same,Potency,[2],inactive
same,Potency,[3],inactive
same,Potency,[4],inactive
COP(=O)(OC)OC(c1ccc(Cl)cc1)P(=O)(OC)OC (stereo not drawn),Potency,[1],inactive
same,Potency,[2],inactive
same,Potency,[3],inactive
same,Potency,[4],inactive
CS(=O)(=O)CCNCc1ccc(-c2ccc3ncnc(Nc4ccc(OCc5cccc(F)c5)c(Cl)c4)c3c2)o1,Potency,[1],inactive
same,Potency,[2],inactive
same,Potency,[3],inactive
same,Potency,[4],inactive
COC(=O)Nc1nc2ccc(S(=O)c3ccccc3)cc2[nH]1 (stereo not drawn),Potency,[1],inactive
same,Potency,[2],inactive
same,Potency,[3],inactive
same,Potency,[4],inactive
CC1=CC(=O)CC(C)(C)C1,Potency,[1],inactive
same,Potency,[2],inactive
same,Potency,[3],inactive
same,Potency,[4],inactive
c1cc[c]([Bi]([c]2ccccc2)[c]2ccccc2)cc1,Potency,[1],inactive
same,Potency,[2],inactive
same,Potency,[3],inactive
same,Potency,[4],inactive
c1ccc2c(c1)CCC2,Potency,[1],inactive
same,Potency,[2],inactive
same,Potency,[3],inactive
same,Potency,[4],inactive
C=CCCCCCCCCCCCCCCCC,"activity, negative = inhibition",[1],2.13% [at 10.5 µM] (inactive)
same,"activity change, negative = inhibition",[2],-0.28% [at 10.5 µM] (inactive)
same,"activity change, negative = inhibition",[3],3.23% [at 10.5 µM] (inactive)
same,"activity change, negative = inhibition",[4],-0.261% [at 10.5 µM] (inactive)
C=CC(C)(CCC=C(C)C)OC(=O)c1ccccc1 (stereo not drawn),Potency,[1],inactive
same,Potency,[2],inactive
same,Potency,[3],inactive
same,Potency,[4],inactive
NC(=O)C1(N2CCCCC2)CCN(CCCC(=O)c2ccc(F)cc2)CC1,Potency,[1],inactive
same,Potency,[2],inactive
same,Potency,[3],inactive
same,Potency,[4],inactive
CSc1ccc(Cl)cc1,Potency,[1],inactive
same,Potency,[2],inactive
same,Potency,[3],inactive
same,Potency,[4],inactive
CCCCCCCCCCCCCCCCCC#N,Potency,[1],inactive
same,Potency,[2],inactive
same,Potency,[3],inactive
same,Potency,[4],inactive
CCOc1cc(NC(C)=O)ccc1C(=O)OC,Potency,[1],inactive
same,Potency,[2],inactive
same,Potency,[3],inactive
same,Potency,[4],inactive
Cc1cccc(O)c1C,Potency,[1],inactive
same,Potency,[2],inactive
same,Potency,[3],inactive
same,Potency,[4],inactive
C=C[Si](C)(C)Cl,"activity, negative = inhibition",[1],1.82% [at 10.5 µM] (inactive)
same,"activity change, negative = inhibition",[2],0.136% [at 10.5 µM] (inactive)
same,"activity change, negative = inhibition",[3],-9.61% [at 10.5 µM] (inactive)
same,"activity change, negative = inhibition",[4],-5.99% [at 10.5 µM] (inactive)
Nc1ccccc1Nc1ccccc1,Potency,[1],inactive
same,Potency,[2],inactive
same,Potency,[3],inactive
same,Potency,[4],inactive
Cc1ccc(S(=O)(=O)O)cc1C,Potency,[1],inactive
same,Potency,[2],inactive
same,Potency,[3],inactive
same,Potency,[4],inactive
Cn1cccc1,Potency,[1],inactive
same,Potency,[2],inactive
same,Potency,[3],inactive
same,Potency,[4],inactive
CCN(CC)c1ccc(N=Nc2ccccc2)cc1,Potency,[1],inactive
same,Potency,[2],inactive
same,Potency,[3],inactive
same,Potency,[4],inactive
COc1cc(C(=O)OC(COCCC(C)C)CN2CCOCC2)cc(OC)c1OC (stereo not drawn),Potency,[1],inactive
same,Potency,[2],inactive
same,Potency,[3],inactive
same,Potency,[4],inactive
O=C1c2ccccc2C(=O)N1SC1CCCCC1,Potency,[5],30.6 µM (active)
CCCCc1nc(Cl)c(CO)n1Cc1ccc(-c2ccccc2-c2nn[nH]n2)cc1,Potency,[1],inactive
same,Potency,[2],inactive
same,Potency,[4],inactive
S=c1nccc[nH]1,Potency,[1],inactive
same,Potency,[2],inactive
same,Potency,[4],inactive
CC(C)[N+](C)(CCOC(=O)C1c2ccccc2Oc2ccccc21)C(C)C,Potency,[1],inactive
same,Potency,[2],inactive
same,Potency,[4],inactive
